Results on 40 compounds are retold here after PubChem BioAssay (Tox21).

The structures appear in SMILES notation. “And” between values parts separate entries of the source, which are not always exact repeats. Equal values may be shown once. Records with an inconclusive call do not appear. The source made the active and inactive calls. Calls follow the shape of the dose curve; as a rule, active = well fitted inhibition curve with a large enough effect in the signal ratio in the repeat runs; inconclusive = weak or mixed curves, or effect the other way; inactive = flat fitted curve, though single readings scatter; the % refers to the signal ratio.
% is scaled to controls: 0 for no effect and ±100 for the full control effect; potency is read from the fitted curve at half-maximal effect.

The assay is described as follows: qHTS assay for small molecule disruptors of the mitochondrial membrane potential (AID 720635). To be noted: HepG2 mitochondrial membrane potential, Mito-MPS dye ratio; series mostly up to 83.2 µM; ratio activity, negative = MMP loss: at the top concentration. The text has this: U.S. Tox21 Program National Center for Advancing Translational Sciences [NCATS] NIH Chemical Genomics Center [NCGC] U.S. Environmental Protection Agency [EPA] National Institutes of Environmental Health Sciences [NIEHS] National Toxicology Program [NTP] U.S. Food and Drug Administration [FDA] Tox21 Assay Overview: Mitochondrial membrane potential (MMP), one of the parameters for mitochondrial function, is generated by mitochondrial electron transport chain that creates an electrochemical gradient by a series of redox reactions. This gradient drives the synthesis of ATP, a crucial molecule for various cellular processes. Measuring MMP in living cells is commonly used to assess the effect of chemicals on mitochondrial function. […] The dye accumulates in the mitochondria of healthy cells as aggregates, with red fluorescence. The mitochondrial potential collapses and the dye can no longer accumulate in the mitochondria and remains in the cytoplasm in monomers, with green fluorescence.
Tox21 Assay Protocol Summary: 2,000 HepG2 cells in 5 uL/well were dispensed into black, clear-bottom 1536-well plates using a Multidrop Combi (Thermo Scientific) dispenser. The assay plates were incubated overnight at 37C to allow cells to attach to the wells, followed by the transfer of 23 nL compound or DMSO vehicle by a pin tool (Kalypsys). The plates were incubated for 1 hr at 37C and 5% CO2, followed by the addition of 5 uL of 2X Mito-MPS dye (BD Biosciences) into each well using Flying Reagent Dispenser (Aurora Discovery) and then following 30 min incubation at 37C. Fluorescence intensity (490nm excitation and 535nm emission for monomers; and 540nm excitation and 590nm emissions for aggregates) was measured using an Envision plate reader.
As for `NC(=O)N1c2ccccc2CC(=O)c2ccccc21`, the “ratio activity, negative = MMP loss” value was -26.5% (inactive).

Regarding `C[N+](C)(CCOc1ccccc1)Cc1cccs1`, the “ratio activity, negative = MMP loss” value was 21% (inactive).

For the compound `NO`, the Potency is 55.5 µM (active).

As for `CN1CC(=O)N/C1=N/C(=O)Nc1cccc(Cl)c1`, the Potency is 21.1 µM (active) and 26.6 µM (active).

With `Clc1cc(Cl)cc(Cl)c1`, the “ratio activity, negative = MMP loss” value is 19.4% (inactive).

As for `O=C(O)CCSCCC(=O)O`, the “ratio activity, negative = MMP loss” value was 16.3% (inactive).

With `CCCC[N+](C)(CCCC)CCCC`, the “ratio activity, negative = MMP loss” value was 11.4% (inactive).

Consider `CCCCCC(C)N` (stereo not given), for which the “ratio activity, negative = MMP loss” value is -7.73% (inactive).

Consider `COc1ccc2cc1Oc1cc3c(cc1OC)CC[N+](C)(C)[C@H]3Cc1ccc(cc1)Oc1c(OC)c(OC)cc3c1[C@@H](C2)[N+](C)(C)CC3`, for which the “ratio activity, negative = MMP loss” value is 8.41% (inactive).

As for `CC(C#N)(CCC(=O)O)N=NC(C)(C#N)CCC(=O)O` (stereo not given), the “ratio activity, negative = MMP loss” value is 6.13% (inactive).

Turning to `CN1[C@@H]2CC[C@H]1CC(OC(=O)C(O)c1ccccc1)C2` (stereo not given in full), the Potency result was “inactive”.

Take `C=CC(C)(CCC=C(C)C)OC(=O)CC` (stereo not given): the “ratio activity, negative = MMP loss” value was -6.23% (inactive).

Consider `CCCO[Si](OCCC)(OCCC)OCCC`, for which the “ratio activity, negative = MMP loss” value was 4.11% (inactive).

For `CCN[C@H]1C[C@H](C)S(=O)(=O)c2sc(S(N)(=O)=O)cc21`, the “ratio activity, negative = MMP loss” value was -12.1% (inactive).

Consider `COc1cccc(OC)c1C(=O)N[C@@H]1C(=O)N2[C@@H]1SC(C)(C)[C@@H]2C(=O)O`, for which the “ratio activity, negative = MMP loss” value was 16.2% (inactive).

Turning to `[O-][n+]1cccc(CO)c1`, the “ratio activity, negative = MMP loss” value was 8.61% (inactive).

For `CN1C(C)(C)CC(O)CC1(C)C`, the “ratio activity, negative = MMP loss” value was 24.6% (inactive).

As for `CC(C)(CCC(=O)O)C(=O)O`, the “ratio activity, negative = MMP loss” value was 15.9% [at 95.3 µM] (inactive).

As for `O=CN(CCO)CCO`, the “ratio activity, negative = MMP loss” value was 9.16% (inactive).

Take `O=C(O)c1cn(C2CC2)c2cc(N3CCNCC3)c(F)cc2c1=O`: the “ratio activity, negative = MMP loss” value is 10.8% [at 39.1 µM] (inactive).

As for `CC/C=C\CCOC(C)OCC` (stereo not given), the “ratio activity, negative = MMP loss” value is 23.8% (inactive).

As to `CC1(C)OC[C@@H](COC(=O)CCc2ccc(OC[C@@H](O)CNCCNC(=O)N3CCOCC3)cc2)O1`, the “ratio activity, negative = MMP loss” value was 10.4% (inactive).

In the case of `CC(CC=O)CC(C)(C)C` (stereo not given), the “ratio activity, negative = MMP loss” value is 6.66% (inactive).

For `CC(C)NNC(=O)c1ccncc1`, the “ratio activity, negative = MMP loss” value was 7.66% (inactive).

For `CNC(=O)Nc1ccc(Cl)c(Cl)c1`, the Potency is 15.4 µM (active).

In the case of `CC[N+](C)(CC)CCOC(=O)C1c2ccccc2Oc2ccccc21`, the “ratio activity, negative = MMP loss” value is 14.7% (inactive).

In the case of `CCCCCCC#CC(=O)OC`, the “ratio activity, negative = MMP loss” value was 11.2% (inactive).

Turning to `COc1cc(C)nc(-n2nc(C)cc2OC)n1`, the “ratio activity, negative = MMP loss” value is 23.8% [at 39.1 µM] (inactive).

For `O=C(O)CNC(=O)c1ccccc1`, the “ratio activity, negative = MMP loss” value was 5.19% (inactive).

For the compound `Cc1ccnc(NS(=O)(=O)c2ccc(N)cc2)n1`, the “ratio activity, negative = MMP loss” value is 13.2% [at 39.1 µM] (inactive).

For the compound `CCC1C(=O)OCC1Cc1cncn1C` (stereo not given), the “ratio activity, negative = MMP loss” value was 20.9% (inactive).

With `O=C1CCCCCCCCCCCCCCO1`, the “ratio activity, negative = MMP loss” value is -18.1% (inactive).

On to `CC1=NS(=O)(=O)c2cc(Cl)ccc2N1`, for which the “ratio activity, negative = MMP loss” value is 2.64% (inactive).

`COC(=O)Nc1ccc(Cl)c(Cl)c1`: the Potency was 60.8 µM (active).

Consider `COc1cc(-c2ccc(=O)[nH]n2)ccc1OC(F)F`, for which the “ratio activity, negative = MMP loss” value was 23.9% (inactive).

As for `NC(CCC(=O)O)C(=O)O` (stereo not given), the “ratio activity, negative = MMP loss” value is 35.4% (inactive).

As to `N[C@@H](CCC(=O)O)C(=O)O`, the Potency result was “inactive”.

Turning to `CNCCO`, the “ratio activity, negative = MMP loss” value was 14.3% (inactive).

In the case of `CC1CCC(CO)CC1` (stereo not given), the “ratio activity, negative = MMP loss” value is -14% [at 95.3 µM] (inactive).

For `CCOc1ccccc1OCC`, the “ratio activity, negative = MMP loss” value was -2.65% (inactive).
